Test results from PubChem BioAssay AID2233 (The Scripps Research Institute Molecular Screening Center, 2010).
Some of the results follow. The source made the active and inactive calls.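 How the source made its calls: active means mean inhibition across replicates above the hit cutoff set in the primary screen (cut at about 15% in these data); inactive means the rest.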

The compounds below were run against Acyl-protein thioesterase 1 (Homo sapiens) (UniProt O75608) (assay: inhibition of human lysophospholipase 1 – biochemical, fluorescence polarization, FP-Rh probe ABPP, counter-screen for PME1 inhibitor project, confirmation (AID 2233;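 further: loss of FP-Rh probe labeling of LYPLA1 seen as lower polarization; 0% = LYPLA1 with DMSO and 100% = wells lacking LYPLA1 enzyme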)). Conditions: recombinant LYPLA1, FP-Rh probe fluorescence polarization; at 5.9 µM; active compounds read high.
Sequence of Acyl-protein thioesterase 1 (Homo sapiens) (O75608 whole entry, looked up): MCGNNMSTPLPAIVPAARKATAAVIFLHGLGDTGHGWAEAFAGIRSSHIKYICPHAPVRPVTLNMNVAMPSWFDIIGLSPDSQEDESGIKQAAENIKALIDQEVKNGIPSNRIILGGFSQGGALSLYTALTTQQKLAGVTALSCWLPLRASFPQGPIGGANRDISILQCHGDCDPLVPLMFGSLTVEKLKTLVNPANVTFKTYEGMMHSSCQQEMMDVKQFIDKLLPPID
COc1ccccc1C(=O)NC(CCSC)C(=O)N1CCN(C/C=C/c2ccccc2)CC1 (stereo not drawn) was tested, and the inhibition was 19.9% (active).
For O=c1[nH]n(-c2cccc(Cl)c2)c2ncccc12, the inhibition was 2.75% (inactive).
In the case of Cc1ccc(S(=O)(=O)N2CCC(C(=O)N[C@@H](C)C(=O)NCc3ccco3)CC2)cc1, the inhibition is reported as 2.78% (inactive).
With Cc1cccc(N2CCN(C(=O)CN(C)S(=O)(=O)c3ccc4c(c3)CCC(=O)N4)CC2)c1C the inhibition was 26.9% (active).
In the case of CN(CCOc1ccccc1)C(=O)c1cc(COc2c(F)cccc2F)on1, the inhibition is reported as 12.1% (inactive).
With CCN1CCN(CCNC(=O)c2ccc3c(c2)NC(=O)/C(=C\c2ccc(OC)c(OC)c2)S3)CC1 the inhibition was 19.4% (active).
COc1ccc(-c2nc(CS(=O)CC(=O)NCc3ccccn3)c(C)o2)cc1 (stereo not drawn) was tested, and the inhibition was 16.5% (active).
For CCCCn1c(N)c(N(CCC(C)C)C(=O)CC2OC(=O)c3ccccc32)c(=O)[nH]c1=O (stereo not drawn), the inhibition was 0.51% (inactive).
